Laboratory results: PubChem BioAssay AID602393 (Broad Institute, 2012)
Screen size: about 350,000 compounds; about 7,000 (2%) were called active. Many of the other results were omitted from the sample, so actives are more common in it than they were. Unmarked numbers belong to inactive results. No stated cut-off is given here; in the data, active means activation above about 40%; inconclusive means no clear call, values can overlap the other calls; inactive means below that.

Test: raisers of Bmi1 knock-in reporter signal – mouse ES cells, Bmi1 luciferase knock-in, single point, esBAF inhibitor project, primary screen (AID 602393);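 further: 0% = median of the plate's neutral control wells and 100% = double that signal; a rise in the Bmi1 reporter signal indicates esBAF inhibition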
Details: 24 h, at 12.5 µM, hits give high values, 100% = twice the neutral-well signal

Compound	reporter increase
CCn1ccnc1CN(C)C(=O)c1ccc2nc(Cc3ccc(OC)cc3)oc2c1	-2.21%
CO[C@H]1CN(C)C(=O)c2cc(NC(=O)Nc3c(C)noc3C)ccc2OC[C@@H](C)N(CCC(F)(F)F)C[C@H]1C	-21.9%
O=C(C[C@H]1C=C[C@@H](NC(=O)CC2CC2)[C@H](CO)O1)NCc1ccc(-c2ccccc2)cc1	1.19%
COC(=O)c1ccc(Nc2ncnc3sccc23)cc1	41.7% (active)
C[C@H](CO)N1C[C@H](C)[C@H](CN(C)Cc2ccc(C(F)(F)F)cc2)Oc2c(NC(=O)C3CCOCC3)cccc2C1=O	-0.743%
CC(=O)c1c(C)[nH]c(C(=O)COC(=O)CCOc2ccc(C)cc2)c1C	-8.22%
O=C(Nc1ccc(Cl)cc1)c1csc([C@@H]2O[C@H](CO)[C@H](O)[C@H](O)[C@H]2O)n1	-3.58%
Cn1c(NN)nc2sc3c(c2c1=O)CCC3	-3.52%
Cc1ccc(S(=O)(=O)N(C)C[C@@H]2OCCCC[C@@H](C)Oc3ccc(NC(=O)Nc4ccc(C(F)(F)F)cc4)cc3C(=O)N([C@@H](C)CO)C[C@@H]2C)cc1	1.3%
C/C=C/c1ccc2c(c1)O[C@H](CN(C)C(=O)CN(C)C)[C@H](C)CN([C@@H](C)CO)S2(=O)=O	0.684%
CC1CCc2c(sc3nc4n(c(=O)c23)CCS4)C1 (stereo unspecified)	46.4% (active)
O=C(NCCN1CCCC1)[C@@H]1N[C@@H]2c3ccc(-c4ccccc4)c(=O)n3C[C@@H]2[C@H]1CO	-5.2%
COc1ccc(C2=NN(C(=O)CSc3nc(=O)n4ccc(C)cc4n3)C(c3ccc(C)cc3)C2)cc1 (stereo unspecified)	9.03%
CCCCCOc1ccc(/C=C/C(=O)NCCc2nc3ccccc3[nH]2)cc1OC	1.93%
CCC(=O)N1C[C@H]2[C@@H](c3ccccc31)[C@H](CO)N2Cc1ccccc1F	-1.5%
COc1cc(NC(=O)COC(=O)c2ccc([N+](=O)[O-])s2)cc(OC)c1OC	-3.17%
CO[C@@H]1CC[C@@H]2CCOc3ccc(C#N)cc3C(=O)N(C)C[C@H](c3ccccc3)CC(=O)N(C)C[C@H]1O2	-4.55%
COc1ccccc1NC(=O)N[C@H]1CC[C@H](CCNS(=O)(=O)c2ccc(Cl)cc2)O[C@H]1CO	16.7%
N#C[C@H]1[C@@H](c2ccc(C3=CCCCC3)cc2)[C@@H](CO)N1C(=O)NC1CCCCC1	7.57%
CC(=O)c1cccc(NC(=O)Nc2ccc(C)cc2)c1	42.2% (active)
O=C(COC(=O)c1ccc(O)cc1O)c1ccc2c(c1)OCCO2	90.2% (active)
CCOc1ncccc1C(=O)OCC(=O)c1c[nH]c2ccccc12	5.19%
CN(Cc1ccccc1)c1nc2c(c(=O)[nH]c(=O)n2C)n1CCSc1nc2ccccc2[nH]1	5.78%
COc1cccc(S(=O)(=O)N[C@@H]2CC[C@H](CCNC(=O)Cc3ccncc3)O[C@@H]2CO)c1	3.37%
CCC(=O)N1[C@@H]2CN(C(=O)Nc3ccc(Cl)cc3)c3ccccc3[C@@H]2[C@@H]1CO	7.74%
COc1ccc2[nH]cc(CCN3C(=O)c4ccc(C(=O)O)cc4C3=O)c2c1	77% (active)

Compound	reporter increase
CCn1c(Cc2cccs2)nnc1SCC(=O)c1ccc(C)cc1	25.1%
CS(=O)(=O)N1CCc2cc(C(=O)Nc3ccccc3)ccc21	47.5% (active)
CCOC(=O)c1cc2ccccc2n1CC(=O)c1ccccc1	2.35%
O=C(CCN1CCCCC1)N[C@@H]1C=C[C@@H](CC(=O)N2CCC(Cc3ccccc3)CC2)O[C@H]1CO	9.59%
CO[C@@H]1CN(C)C(=O)c2cc(NC(=O)C3CC3)ccc2OC[C@@H](C)N(C(=O)c2ccccc2F)C[C@@H]1C	-20.7%
CC(C)NC(=O)N(C)C[C@@H]1Oc2ncc(C#CC3CC3)cc2C(=O)N([C@@H](C)CO)C[C@H]1C	5.43%
COc1ccc2c(Cl)c(C(=O)NCc3ccco3)sc2c1	35.4%
C/C=C/c1ccc([C@H]2[C@@H](C#N)N(C(=O)CN3CCOCC3)[C@@H]2CO)cc1	-3.67%
COc1cccc(C(NC(C)=O)c2nc(-c3cnc4ccccc4c3)cs2)c1 (stereo unspecified)	-2.81%
CCCNC(=O)[C@@H]1[C@@H](CO)[C@@H]2Cn3c(cccc3=O)[C@H]1N2C(=O)C1CCC1	3.3%
Cc1noc(C)c1S(=O)(=O)N(C)C[C@@H]1OCCCC[C@H](C)Oc2ccc(NC(=O)Nc3ccc4c(c3)OCO4)cc2C(=O)N([C@H](C)CO)C[C@H]1C	2%
O=C(COC(=O)c1ccc2c(c1)OCCO2)NCc1ccccc1Cl	-1.54%
CO[C@@H]1CN(C)C(=O)c2cc(NS(=O)(=O)c3cccc(Cl)c3)ccc2OC[C@@H](C)NC[C@@H]1C	3.71%
COc1cccc(NC(=O)Nc2ccc(F)cc2)c1	47.9% (active)
Cc1c(NC(=O)c2c([N+](=O)[O-])cnn2C)c(=O)n(-c2ccccc2)n1C	-3.74%
O=C(C[C@H]1C[C@H]2c3cc(NC(=O)C4CCOCC4)ccc3O[C@H]2[C@@H](CO)O1)NCC1CC1	0.385%
COCc1cn(CC[C@H]2CC[C@H](NC(=O)c3ccncc3)[C@H](CO)O2)nn1	-3.19%
CCCOC1CCCN(C(=O)c2cc(COc3cncc(Cl)c3)on2)C1 (stereo unspecified)	66.1% (active)
Cc1ccnc(NC(=O)c2ccoc2C)c1	25.4%
CC(C)c1ccc(C(=O)NCCCc2ccccc2)cc1	55.1% (active)
O=C(C[C@@H]1CC[C@H]2NC[C@H](O)COC[C@@H]2O1)NCCN1CCCCC1	6.52%
Cc1cccc(C(=O)Nc2ccc(Oc3cnccn3)cc2)c1	45% (active)
Cc1ccc2nc(N3C(=O)C(O)=C(C(=O)c4ccco4)C3c3cccc(O)c3)sc2c1 (stereo unspecified)	43.5% (active)
Cc1ccc(CNC(=O)CCNC(=O)Cn2ccc3ccccc3c2=O)cc1	-7.21%
O=C(CC(F)(F)F)N1C[C@H]2[C@@H](c3ccccc31)[C@H](CO)N2C(=O)Cc1cccnc1	-1.13%
